Measurements reported in publication PMC5540273 (PLoS ONE, 2017).

The molecules below were run on LCK. Settings: concentration: 1 μM, replicates: in singlicate; n = 1.
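Also: KINOMEscan kinase panel screen.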

Compound | %Inh
Nc1n[nH]c2cnc(-c3ccccc3)cc12 [SB-642124] | 0%
COc1cccc(C2=C(Nc3ccc(Cl)c(C(=O)O)c3)C(=O)NC2=O)c1 [SB-390769] | 15%
Cn1cc(-c2ccc3c(c2)CCN3C(=O)Cc2cccc(Cl)c2)c2c(N)ncnc21 [GSK2606590] | 44%
COc1cccc(-c2ccc3c(NC(=O)C4CC4)n[nH]c3n2)c1 [SB-710903] | 23%
Cc1ccc(C(=O)N2CC[C@@H](O)C2)cc1-n1c(C)cc(OCc2ccc(F)cc2F)c(Br)c1=O | 99.4%
O=c1[nH]cc(-c2ccc(N3CCOCC3)cc2)c2sc(-c3cn[nH]c3)cc12 [GSK2276055] | 9%
COc1cc(Nc2ncc3c(C)nc(-c4cc5ccccc5[nH]4)n3n2)cc(OC)c1OC [GW869516] | 71%
O=C(Nc1cccc(-c2nn3ccccc3c2-c2ccnc(Nc3cccc(F)c3)n2)c1)c1c(F)ccc(F)c1Cl [GSK357952] | 99.1%
CSc1cccc2c(-c3ccncn3)c(-c3ccc(F)cc3)nn12 [GW514786] | 20%
COc1cc(Nc2nccc(-c3c(-c4cccc(NC(=O)c5c(F)cccc5F)c4)nn4ncccc34)n2)cc(OC)c1OC [GSK327238] | 99.8%
Cc1ccc(S(=O)(=O)Nc2ccc(Nc3nccc(Nc4cccc5[nH]ncc45)n3)cc2)cc1 [GSK581271] | 39%
O=C(Nc1cccc(-c2nn3ncccc3c2-c2ccnc(Nc3ccccc3)n2)c1)c1c(F)cccc1F [GSK198271] | 99.3%
